The values below come from PubChem BioAssay (NCATS).

Records with an inconclusive call do not appear. More than one record can exist for a structure, and the calls need not agree. Activity calls are given as the source filed them. Calls come from the whole dose curve.
Potency is the fitted concentration of half-maximal effect.

A short description of the first experiment: Confirmatory qHTS to identify inhibitors of SARS-CoV-2 cell entry (AID 1645844). For activity, negative = inhibition: % is set by controls: 0 for no effect and ±100 for the full control effect. Note: nearly all actives have a fitted effect of over 45% in size. To be noted: SARS-CoV-2 pseudotyped particle cell entry, luciferase; series mostly up to 57.2 µM; activity, negative = inhibition: at the top concentration. In outline:
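Using stable human ACE2 Expi293F cells, compounds preincubated 1 hr before spike pseudoparticle infection; luciferase signal after 48 hr at 37C, 5% CO2, normalised to spike PP and no-fusion-protein PP wells.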
As to `COC(=O)Nc1nc2ccc(C(=O)c3cccs3)cc2[nH]1`, the Potency is 215 nM (active).

For `COC(=O)C1=C(C)NC(C)=C(C(=O)OCC(C)C)C1c1ccccc1[N+](=O)[O-]` (stereo unspecified), the Potency is 6070 nM (active).

`Cc1ccc(NC(=O)c2ccc(CN3CCN(C)CC3)cc2)cc1Nc1nccc(-c2cccnc2)n1`: the Potency was 21500 nM (active).

As to `CCC1=C[C@@H]2CN(C1)Cc1c([nH]c3ccccc13)[C@@](C(=O)OC)(c1cc3c(cc1OC)N(C)[C@H]1[C@@](O)(C(=O)OC)[C@H](OC(C)=O)[C@]4(CC)C=CCN5CC[C@]31[C@@H]54)C2`, the Potency was 1480 nM (active).

Turning to `Nc1ccn([C@@H]2O[C@H](CO)[C@@H](O)C2(F)F)c(=O)n1`, the Potency is 341 nM (active).

In the case of `CCCc1cc(=O)[nH]c(=S)[nH]1`, the “activity, negative = inhibition” value is -10.8% (inactive).

For `CO[C@@H](C(=O)N1Cc2[nH]nc(NC(=O)c3ccc(N4CCN(C)CC4)cc3)c2C1)c1ccccc1`, the Potency is 482 nM (active).

For `COc1cc(Nc2c(C#N)cnc3cc(OCCCN4CCN(C)CC4)c(OC)cc23)c(Cl)cc1Cl`, the Potency is 19200 nM (active).

Turning to `COc1c(C)c2c(c(O)c1C/C=C(\C)CCC(=O)O)C(=O)OC2`, the Potency is 607 nM (active).

`CCc1c2c(nc3ccc(OC(=O)N4CCC(N5CCCCC5)CC4)cc13)-c1cc3c(c(=O)n1C2)COC(=O)[C@]3(O)CC`: the Potency was 136 nM (active).

On to `COC(c1ccccc1)(c1ccccc1)[C@H](Oc1nc(C)cc(C)n1)C(=O)O`, for which the “activity, negative = inhibition” value is -11.6% (inactive).

The nature of the next experiment: Cytotoxicity counterscreen for inhibitors of SARS-CoV-2 cell entry (AID 1645845). For activity change, negative = cytotoxicity: % is set by controls: 0 for no effect and ±100 for the full control effect. Note: nearly all actives have a fitted effect of over 50% in size. To be noted: cell viability (SARS-CoV-2 entry assay cells); series mostly up to 57.1 µM; activity change, negative = cytotoxicity: at the top concentration. Summed up:
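After a 15 min room-temperature ATPLite 1step step, luminescence reflected ATP remaining in HEK293-ACE2 cells exposed to compound for 1 h plus 48 h at 37 C, with percent activity set by cell and no-cell controls.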
Turning to `COC(=O)Nc1nc2ccc(C(=O)c3cccs3)cc2[nH]1`, the “activity change, negative = cytotoxicity” value is -41.8% (inactive).

As to `Cc1ccsc1C(=CCCN1CCC[C@@H](C(=O)O)C1)c1sccc1C`, the Potency result was “inactive”.

In the case of `OCCOCCN1CCN(C(c2ccccc2)c2ccc(Cl)cc2)CC1` (stereo unspecified), the molecule was called inactive.

Regarding `CC1(C)O[C@@H]2[C@@H](CO[C@@]3(COS(N)(=O)=O)OC(C)(C)O[C@@H]23)O1`, the result was inactive.

For the molecule `CC(=O)N(O)CCCCCNC(=O)CCC(=O)N(O)CCCCCNC(=O)CCC(=O)N(O)CCCCCN`, the Potency was 25100 nM (active).

Turning to `CC(C)NCC(O)COc1cccc2[nH]ccc12` (stereo unspecified), the molecule was called inactive.

Regarding `CCC1=C[C@@H]2CN(C1)Cc1c([nH]c3ccccc13)[C@@](C(=O)OC)(c1cc3c(cc1OC)N(C)[C@H]1[C@@](O)(C(=O)OC)[C@H](OC(C)=O)[C@]4(CC)C=CCN5CC[C@]31[C@@H]54)C2`, the “activity change, negative = cytotoxicity” value was -35.3% (inactive).

Take `C[N+]1(C)CCC(OC(=O)C(O)(c2ccccc2)C2CCCC2)C1` (stereo unspecified): the outcome was inactive.

Take `Nc1ccn([C@@H]2O[C@H](CO)[C@@H](O)C2(F)F)c(=O)n1`: the “activity change, negative = cytotoxicity” value was -14.5% (inactive).

On to `OCCN(CCO)c1nc(N2CCCCC2)c2nc(N(CCO)CCO)nc(N3CCCCC3)c2n1`, for which the Potency result is “inactive”.

For the molecule `Cc1ccc(-n2[nH]c(C)c(N=Nc3cccc(-c4cccc(C(=O)O)c4)c3O)c2=O)cc1C`, the molecule was classed as inactive.

For `CC(=O)N[C@@H](CS)C(=O)O`, the “activity change, negative = cytotoxicity” value is 1.66% (inactive).

For `CCCc1cc(=O)[nH]c(=S)[nH]1`, the Potency result was “inactive”.

Turning to `CN(C)CCOC(c1ccc(Cl)cc1)c1ccccn1` (stereo unspecified), the “activity change, negative = cytotoxicity” value is -25.7% (inactive).

Regarding `CN1CCN(C2=Nc3cc(Cl)ccc3Nc3ccccc32)CC1`, the Potency result was “inactive”.

`CO[C@@H](C(=O)N1Cc2[nH]nc(NC(=O)c3ccc(N4CCN(C)CC4)cc3)c2C1)c1ccccc1`: the “activity change, negative = cytotoxicity” value was -21.3% (inactive).

On to `CC[C@@]1(O)C(=O)OCc2c1cc1n(c2=O)Cc2cc3c(CN(C)C)c(O)ccc3nc2-1`, for which the “activity change, negative = cytotoxicity” value is -35.1% (inactive).

Regarding `CN1CCN(C2=Nc3ccccc3Oc3ccc(Cl)cc32)CC1`, the result was inactive.

Turning to `CCc1ccc(CCOc2ccc(CC3SC(=O)NC3=O)cc2)nc1` (stereo unspecified), the Potency entry is “inactive”.

On to `COc1c(C)c2c(c(O)c1C/C=C(\C)CCC(=O)O)C(=O)OC2`, for which the “activity change, negative = cytotoxicity” value was -22.2% (inactive).

Take `CNCCCC1c2ccccc2C=Cc2ccccc21`: the “activity change, negative = cytotoxicity” value is -12.9% (inactive).

With `COC(=O)C1=C(C)NC(C)=C(C(=O)OCCN(C)Cc2ccccc2)C1c1cccc([N+](=O)[O-])c1` (stereo unspecified), the “activity change, negative = cytotoxicity” value is -5.32% (inactive).

With `C=CC(=O)Nc1cc2c(Nc3ccc(F)c(Cl)c3)ncnc2cc1OCCCN1CCOCC1`, the Potency was 35500 nM (active).

On to `N=c1nc(N2CCCCC2)cc(N)n1O`, for which the molecule was classed as inactive.

On to `Cc1ccccc1C(OCCN(C)C)c1ccccc1` (stereo unspecified), for which the “activity change, negative = cytotoxicity” value was 3.09% (inactive).

For the molecule `CN1C(CCl)Nc2cc(Cl)c(S(N)(=O)=O)cc2S1(=O)=O` (stereo unspecified), the result was inactive.

For `CN(C)c1nc(N(C)C)nc(N(C)C)n1`, the Potency entry is “inactive”.

For the molecule `CCOC(=O)C1=C(C)NC(C)=C(C(=O)OC)C1c1cccc(Cl)c1Cl` (stereo unspecified), the result was inactive.

On to `CCN(CC)CCCC(C)Nc1ccnc2cc(Cl)ccc12` (stereo unspecified), for which the Potency result was “inactive”.

On to `COc1cc2nc(N3CCN(C(=O)C4COc5ccccc5O4)CC3)nc(N)c2cc1OC` (stereo unspecified), for which the call was inactive.

For `CC#C[C@]1(O)CC[C@H]2[C@@H]3CCC4=CC(=O)CCC4=C3[C@@H](c3ccc(N(C)C)cc3)C[C@@]21C`, the Potency result was “inactive”.

As for `C#C[C@]1(O)CC[C@H]2[C@@H]3CCC4=Cc5oncc5C[C@]4(C)[C@H]3CC[C@@]21C`, the “activity change, negative = cytotoxicity” value is -20.5% (inactive).

Turning to `COC1=CC(=O)C[C@@H](C)[C@]12Oc1c(Cl)c(OC)cc(OC)c1C2=O`, the “activity change, negative = cytotoxicity” value is -20.7% (inactive).

Take `COC(c1ccccc1)(c1ccccc1)[C@H](Oc1nc(C)cc(C)n1)C(=O)O`: the Potency result is “inactive”.

A short description of the next experiment: Primary qHTS to identify inhibitors of SARS-CoV-2 cell entry (AID 1645846). Note: nearly all actives have a fitted effect of over 45% in size. To be noted: SARS-CoV-2 pseudovirus cell entry assay, luminescence; activity change, negative = inhibition: at 57.1 µM (top of the series) unless noted; series mostly up to 57.1 µM. Summed up:
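Inhibition of spike-mediated entry was scored in human ACE2-transfected Expi293F cells. Particles were MLV-pseudotyped with Wuhan-Hu-1 S carrying a 19-aa C-terminal deletion; signal was luciferase after two days, scaled between spike PP and fusion-protein-free PP.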
As for `COC(=O)Nc1nc2ccc(C(=O)c3cccs3)cc2[nH]1`, the activity change, negative = inhibition was -61.3%.

In the case of `COC(=O)C1=C(C)NC(C)=C(C(=O)OCC(C)C)C1c1ccccc1[N+](=O)[O-]` (stereo unspecified), the activity change, negative = inhibition is -96.9%.

Take `Cc1ccc(NC(=O)c2ccc(CN3CCN(C)CC3)cc2)cc1Nc1nccc(-c2cccnc2)n1`: the Potency is 35500 nM (active).

Regarding `CCC1=C[C@@H]2CN(C1)Cc1c([nH]c3ccccc13)[C@@](C(=O)OC)(c1cc3c(cc1OC)N(C)[C@H]1[C@@](O)(C(=O)OC)[C@H](OC(C)=O)[C@]4(CC)C=CCN5CC[C@]31[C@@H]54)C2`, the Potency was 2820 nM (active) and the activity change, negative = inhibition is -90.3%.

Take `Nc1ccn([C@@H]2O[C@H](CO)[C@@H](O)C2(F)F)c(=O)n1`: the Potency is 3160 nM (active) and the activity change, negative = inhibition was -96.3%.

In the case of `CCCc1cc(=O)[nH]c(=S)[nH]1`, the molecule was called inactive and the activity change, negative = inhibition was -37.3%.

Turning to `CO[C@@H](C(=O)N1Cc2[nH]nc(NC(=O)c3ccc(N4CCN(C)CC4)cc3)c2C1)c1ccccc1`, the activity change, negative = inhibition is -64.7%.

Consider `COc1cc(Nc2c(C#N)cnc3cc(OCCCN4CCN(C)CC4)c(OC)cc23)c(Cl)cc1Cl`, for which the Potency was 3160 nM (active).

On to `COc1c(C)c2c(c(O)c1C/C=C(\C)CCC(=O)O)C(=O)OC2`, for which the Potency is 1000 nM (active).

As to `CCc1c2c(nc3ccc(OC(=O)N4CCC(N5CCCCC5)CC4)cc13)-c1cc3c(c(=O)n1C2)COC(=O)[C@]3(O)CC`, the Potency was 891 nM (active) and the activity change, negative = inhibition is -95.5%.

For the molecule `COC(c1ccccc1)(c1ccccc1)[C@H](Oc1nc(C)cc(C)n1)C(=O)O`, the call was inactive and the activity change, negative = inhibition is -34.8%.
